# Laboratory results: PubChem BioAssay (NCI)
# Compounds without any hit were thinned out: in the full panel of roughly 83,000, 20% have a hit.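 Treatment: one concentration, 48 hours, 96-well format. Scoring: percent growth, with anything below 10 considered active.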 Values without a mark were called inactive. Active and inactive are the calls of the source.
# Assays:
# Test in all cases: NCI-60 one-dose screen, 48 h (100 = growth as untreated, 0 = no growth, -100 = all killed)
# Details in all cases: 10 µM unless noted
# NCI-H23 lung = system: NCI-H23 lung
# NCI-H226 lung = system: NCI-H226 lung
# NCI-H322M lung = system: NCI-H322M lung
# HOP-62 NSCLC = system: HOP-62 NSCLC
# NCI-H460 lung = system: NCI-H460 lung
# NCI-H522 lung = system: NCI-H522 lung
# A549/ATCC NSCLC = system: A549/ATCC NSCLC
# 786-0 renal = system: 786-0 renal
# COLO 205 colon = system: COLO 205 colon
# DU-145 prostate = system: DU-145 prostate
# K-562 leukemia = system: K-562 leukemia
# MALME-3M melanoma = system: MALME-3M melanoma
# MDA-MB-231 breast = system: MDA-MB-231 breast
# RXF 393 renal = system: RXF 393 renal
# SF-268 CNS = system: SF-268 CNS
# SF-539 CNS = system: SF-539 CNS
# UACC-257 melanoma = system: UACC-257 melanoma
# M14 melanoma = system: M14 melanoma
# HCT-15 colon = system: HCT-15 colon
# SF-295 CNS = system: SF-295 CNS
Structure (SMILES),growth (NCI-H23 lung),growth (NCI-H226 lung) [%],growth (NCI-H322M lung),growth (HOP-62 NSCLC),growth (NCI-H460 lung),growth (NCI-H522 lung),growth (A549/ATCC NSCLC),growth (786-0 renal),growth (COLO 205 colon),growth (DU-145 prostate),growth (K-562 leukemia),growth (MALME-3M melanoma),growth (MDA-MB-231 breast),growth (RXF 393 renal),growth (SF-268 CNS),growth (SF-539 CNS),growth (UACC-257 melanoma),growth (M14 melanoma),growth (HCT-15 colon),growth (SF-295 CNS)
O=[P@@]1(c2ccccc2)O[C@H](COCc2ccccc2)[C@@H](OCc2ccccc2)[C@H](OCc2ccccc2)[C@H]1NCc1ccccc1,20.5%,40.6,47.9%,54.3%,4.06% (active),20.5%,13.3%,13.9%,-57.2% (active),45.7%,6.58% (active),-7.61% (active),13.6%,28.7%,32.2%,27.2%,22.5%,15.2%,15.9%,–
CC1CC(C)/C(=N/NC(N)=O)C(C(O)CC2CCC(=O)NC2=O)C1 (configuration not stated),36.1%,42.3,14.4%,49.3%,31.7%,18%,27.7%,25%,42.1%,37.4%,40.8%,35.6%,46.9%,38.2%,34.1%,–,54.9%,34.1%,37.8%,-9.66% (active)
C=C1c2c(C)nn(-c3ccc(C#CCOC4OC(CO)C(O)C(O)C4O)cc3)c2N(C)C23C[C@H]1C1(C)c4c(C)nn(-c5ccc(C#CCOC6OC(CO)C(O)C(O)C6O)cc5)c4N(C)C(C)(C[C@H]12)C3 (some centres not stated),12.4%,23.4,1.68% (active),3.61% (active),-45.9% (active),-3.82% (active),24.9%,17.2%,8.45% (active),16.9%,9.32% (active),5.2% (active),5.4% (active),37.5%,7.57% (active),-15.3% (active),34.2%,0.248% (active),21.7%,–
CSc1nc2c(c(=O)[nH]1)C(c1ccc(Cl)cc1)C1=C(N2)/C(=C/c2ccc(Cl)cc2)CNC1 (configuration not stated),69%,78.9,64.1%,-2.54% (active),37.3%,79.3%,32.2%,88.4%,29.2%,39.3%,8.37% (active),91.9%,40.4%,52.3%,10.1%,–,81.9%,64.1%,13.5%,69.3%
COc1ccc(-c2nn(-c3cccc(Cl)c3)cc2C2CC(c3ccccc3)=NN2C(C)=O)cc1 (configuration not stated),84.2%,37.9,76.8%,-18.1% (active),39.6%,60.9%,67.6%,72.2%,81.6%,72.2%,96.1%,46.8%,72.9%,54.4%,66.9%,50.6%,86.2%,89.2%,86%,–
Cc1cc(C)n2nc(SCC(=O)Nc3sc4c(c3C(N)=O)CCC4)nc2n1,101%,87.1,99.7%,93.7%,116%,94%,146%,96.4%,118%,101%,119%,106%,99.2%,117%,113%,90.8%,–,102%,108%,101%
O=C(OCCBr)c1ccc(Cl)c([N+](=O)[O-])c1,104%,126,28.6%,131%,103%,8.61% (active),104%,102%,106%,14.6%,82.9%,97.2%,92%,132%,100%,102%,86.8%,91.8%,90.9%,–
O=C(N1CCC(CN=c2cc3n(-c4ccc(Cl)cc4)c4ccccc4nc-3cc2Nc2ccc(Cl)cc2)CC1)N1CC1,-58.2% (active),37.2,-54.3% (active),-85.2% (active),-71.5% (active),-76.7% (active),-89.4% (active),-93.2% (active),-59% (active),-95.3% (active),-66.5% (active),-72.5% (active),-56.9% (active),-93.3% (active),-63.6% (active),-88% (active),-94.4% (active),-73.8% (active),-36.8% (active),–
